Bioassay records as filed in PubChem.
L3MBTL1 block: blocks human L3MBTL1 | AlphaScreen L3MBTL1–H3K9me1 peptide binding | Potency, µM (series often up to 57.1 µM), inactives show top-dose activity, negative = inhibition, hits mostly inhibitors | 230,000 tested, 0.66% active | AID 485360; note: nearly all actives have a fitted effect of over 60% in size
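First, the protein-peptide complex forms for 30 min at room temperature (L3MBTL1 50 nM, biotinylated H3K9me1 peptide 75 nM). Next, compounds are pin-transferred and incubated 30 min. Finally, AlphaScreen beads are added and read after 30 min.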
APE1 inh: blocks human APE1 abasic DNA cleavage; P27695; recombinant APE1, TAMRA/BHQ-2 abasic DNA cleavage fluorescence; Potency, µM (top dose mostly 65.8 µM), for the others: top-dose activity change, negative = inhibition, usual class: inhibitors; 350,000 tested, 0.35% active;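 note: plate controls were vehicle for no effect and reference inhibitor for full effect; nearly all actives have a fitted effect of over 55% in size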
Target sequence (P27695 whole entry, looked up): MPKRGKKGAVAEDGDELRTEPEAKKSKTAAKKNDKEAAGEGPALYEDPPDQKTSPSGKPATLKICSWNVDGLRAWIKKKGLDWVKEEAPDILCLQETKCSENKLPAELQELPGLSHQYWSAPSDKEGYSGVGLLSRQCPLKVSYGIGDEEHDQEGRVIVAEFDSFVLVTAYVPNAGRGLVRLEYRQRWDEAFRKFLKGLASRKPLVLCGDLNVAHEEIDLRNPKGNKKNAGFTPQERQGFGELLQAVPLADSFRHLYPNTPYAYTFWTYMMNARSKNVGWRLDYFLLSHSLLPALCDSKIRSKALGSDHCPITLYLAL
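APE1 at 0.75 nM preincubated 15 min at room temperature with compound. Reaction then started with 50 nM double-stranded THF-abasic substrate labelled with TAMRA/BHQ-2, and 525/598 nm fluorescence read kinetically. Activity taken as third-minus-first read difference, normalized to DMSO and NSC13755 controls.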
RECQ1 inh-1: blocks DNA unwinding by human RECQ1; AID 2549; P46063; Potency, µM (doses to about 57.3 µM), for inactives: at the top dose activity, negative = inhibition, hits mostly inhibitors; RECQ1 DNA unwinding, red fluorescence kinetic read; 240,000 tested, 0.54% active;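 note: plate controls were vehicle for no effect and no enzyme for full effect; nearly all actives have a fitted effect of over 30% in size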
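50 nM RECQ1T1 preincubated 15 min with compound in Tris pH 8.0 buffer with MgCl2, DTT, Tween-20 and 2.5 ug/ml poly(dI-dC); started with 200 nM TAMRA/BHQ-2 forked duplex and 2 mM ATP. Unwinding read as fluorescence (525/598 nm), two reads 2 h apart.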
KDM4E inh: blocks human JMJD2E demethylase activity; B2RXH2; JMJD2E catalytic domain, FDH-coupled NADH fluorescence (FDH is formaldehyde dehydrogenase); Potency, µM (series often up to 57.1 µM), for inactives: at the top dose activity change, negative = inhibition, actives largely listed as inhibitors; 230,000 tested, 1.6% active; AID 2147; active = well fitted inhibition curve with a large enough effect, not every such curve was filed as active; inconclusive = small, poorly fitted or top-dose-only effect, or another doubt; inactive = no such curve, though single readings can be large or run the other way;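 note: 0% = wells with enzyme and -100% = buffer wells without enzyme; nearly all actives have a fitted effect of over 50% in size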
Target sequence (B2RXH2 1-337 limits assumed): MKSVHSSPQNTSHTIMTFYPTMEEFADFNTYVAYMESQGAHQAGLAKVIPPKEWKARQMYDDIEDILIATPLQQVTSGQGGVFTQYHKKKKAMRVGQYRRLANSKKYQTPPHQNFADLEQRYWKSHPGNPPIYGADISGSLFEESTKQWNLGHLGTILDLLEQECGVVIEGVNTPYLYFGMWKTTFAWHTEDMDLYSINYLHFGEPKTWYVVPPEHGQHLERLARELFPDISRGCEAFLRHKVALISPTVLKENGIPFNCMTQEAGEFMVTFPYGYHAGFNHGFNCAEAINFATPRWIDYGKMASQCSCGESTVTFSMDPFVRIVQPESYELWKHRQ
BLM helicase inh: inhibitors of human Bloom syndrome helicase BLM; P54132; recombinant BLM DNA unwinding, fluorescence dequenching; Potency, µM (doses to about 56.1 µM), for inactives: top-dose activity change, negative = inhibition, most hits filed as inhibitors; 350,000 tested, 0.2% active;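 note: plate controls were vehicle for no effect and no enzyme for full effect; nearly all actives have a fitted effect of over 35% in size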
RECQ1 inh conf: confirmation of human RECQ1 helicase inhibitors. shares compounds with RECQ1 inh-1. RECQ1 helicase DNA unwinding, fluorescence. Potency, µM (top dose mostly 229 µM), without a hit: at the top dose activity change, negative = inhibition, actives largely listed as inhibitors. 610 tested, 28% active. AID 2708; note: nearly all actives have a fitted effect of over 45% in size
ADP FP counter: ADP displacement flagged in RECQ1 inhibitor counter-screen. AID 2711. shares compounds with RECQ1 inh-1. Potency, µM (titrated, usually from 228 µM), for inactives: at the top dose activity change, negative = inhibition, usual class: inhibitors. 530 tested, 27% active. ADP fluorescence polarization displacement counterscreen; note: nearly all actives have a fitted effect of over 45% in size
RECQ1 inh-2: confirmation of human RECQ1 helicase inhibitors; AID 504841; 1,100 tested, 15% active; recombinant RECQ1 DNA unwinding, red fluorescence; Potency, µM (doses to about 119 µM), inactives show top-dose activity, negative = inhibition, hits mostly inhibitors; shares compounds with RECQ1 inh-1; note: nearly all actives have a fitted effect of over 50% in size
An asterisk follows results filed as active; [ ] = another dose, or the depositor's remark. This is one part of a sample in which hits are shown more often than they occur. Unless noted, calls come from the whole dose curve; as a rule, active = well fitted curve in the direction sought with a large enough effect; inconclusive = small, poorly fitted or top-dose-only effect, or another doubt; inactive = no such curve, though single readings can be large; an effect the other way counts as inactive or inconclusive. Unless noted, % is set by controls: 0 for no effect and ±100 for the full control effect; potency is the fitted concentration of half-maximal effect.

How did O=C1CC(c2ccccc2)Oc2cc(O)cc(O)c21 (centres undefined) do in these assays?
APE1 inh: inconclusive; RECQ1 inh-1: inactive; KDM4E inh: -2%; BLM helicase inh: -5%

What do the screens show for `C=CCn1c(O)c(N=NC(=O)CNC(=O)/C=C/c2ccco2)c2ccccc21`?
L3MBTL1 block: inconclusive; APE1 inh: inconclusive; RECQ1 inh-1: inconclusive; KDM4E inh: -4%; BLM helicase inh: inconclusive; RECQ1 inh-2: inconclusive

Results for COc1ccc(C(=O)COC(=O)c2sc(C)nc2C)cc1Cl ?
L3MBTL1 block: -2%; APE1 inh: 3%

What do the screens show for `COc1ccc(C(=O)NCCn2cc(SCC(=O)Nc3ccc4c(c3)OCCO4)c3ccccc32)cc1`?
BLM helicase inh: 0%

Results for CCCCN(C(=O)Cn1ncc(Cl)c(Cl)c1=O)c1c(N)n(CC(C)C)c(=O)[nH]c1=O ?
L3MBTL1 block: -29%; APE1 inh: -5%; RECQ1 inh-1: 28µM*; KDM4E inh: -3%; BLM helicase inh: -18%; RECQ1 inh-2: inconclusive

What do the screens show for `CN(C)C(=O)N1CCN(C(=O)N(C)C)CC1`?
L3MBTL1 block: -3%; APE1 inh: 1%; RECQ1 inh-1: 16%; KDM4E inh: 3%; BLM helicase inh: 2%

Results for CN1/C(=C\C(=O)COC(=O)CNC(=O)c2ccc3ccccc3c2)C(C)(C)c2ccccc21 ?
L3MBTL1 block: -14%; APE1 inh: 6%; RECQ1 inh-1: 35µM*; KDM4E inh: inconclusive; BLM helicase inh: -7%; RECQ1 inh-2: 56µM*

Results for CC(=O)OCC1=C(C(=O)O)N2C(=O)C(NC(=O)Cc3ccccc3)C2SC1 (centres undefined) ?
BLM helicase inh: -12%

What do the screens show for `O=C1/C(=C/c2ccco2)Oc2c1ccc(O)c2CN1CCCCC1`?
L3MBTL1 block: inconclusive; APE1 inh: inconclusive; RECQ1 inh-1: inconclusive; KDM4E inh: inconclusive; BLM helicase inh: -4%; RECQ1 inh-2: -17%

What do the screens show for `COc1ccc(NC(=O)c2ccc3c(SCC(=O)O)c4c(nc3c2)CCCC4)c(OC)c1`?
APE1 inh: inconclusive; RECQ1 inh-1: inconclusive; KDM4E inh: -10%; BLM helicase inh: -29%; RECQ1 inh-2: -6%

How did CCCCCC/C=N/Nc1nnc(Cc2ccc(OC)c(OC)c2)c(=O)[nH]1 do in these assays?
APE1 inh: 28%; BLM helicase inh: -3%

Results for O=C(O)CC12CC3CC(C1)CC(n1ncc(NCc4ccccc4Cl)c(Cl)c1=O)(C3)C2 ?
L3MBTL1 block: 10%; APE1 inh: 1%; RECQ1 inh-1: -2%; KDM4E inh: 2%; BLM helicase inh: -1%

How did Cc1ccc(SCC(=O)Nc2cccc(C)c2)cc1 do in these assays?
L3MBTL1 block: 33%; APE1 inh: -2%; RECQ1 inh-1: 25µM*; KDM4E inh: 0%; BLM helicase inh: 0%; RECQ1 inh-2: -12%

How did C=CCn1c(O)c(N=NC(=O)CNC(=O)/C=C/c2ccc(OC)cc2)c2ccccc21 do in these assays?
L3MBTL1 block: -13%; APE1 inh: 0%; RECQ1 inh-1: 0%; KDM4E inh: 3%; BLM helicase inh: -4%

What do the screens show for `CCOc1cccc(OCCOc2ccccc2[N+](=O)[O-])c1`?
L3MBTL1 block: 25%; APE1 inh: -5%; RECQ1 inh-1: inconclusive; KDM4E inh: -12%; BLM helicase inh: -11%; RECQ1 inh-2: -10%

Results for CCOC(=O)c1ccc2c(c1)N(C(CC)C(=O)Nc1ccccc1OC)C(=O)c1ccccc1S2 (centres undefined) ?
BLM helicase inh: -7%

What do the screens show for `CC1(C)CC2CC(C)(CN2S(=O)(=O)c2ccc(C(=O)Nc3cccc(S(=O)(=O)N4CCOCC4)c3)cc2)C1` (centres undefined)?
L3MBTL1 block: -12%; APE1 inh: -1%; RECQ1 inh-1: -2%; KDM4E inh: 0%; BLM helicase inh: -8%; RECQ1 inh conf: -12%; ADP FP counter: 1%

What do the screens show for `Cc1ccc(OCC(=O)Nc2ccc(-c3nc4ccccc4o3)cc2)c(C)c1`?
BLM helicase inh: -3%

What do the screens show for `CCn1c(CSc2n[nH]c(N)n2)nc2cc(C(=O)O)ccc21`?
L3MBTL1 block: 22%; APE1 inh: inconclusive; RECQ1 inh-1: 32µM*; KDM4E inh: -11%; BLM helicase inh: -9%; RECQ1 inh-2: 56µM*

How did CCOC(=O)c1ccc(CC(=O)c2ccc(O)c(O)c2O)o1 do in these assays?
L3MBTL1 block: inconclusive; APE1 inh: inconclusive; RECQ1 inh-1: 1.4µM*; KDM4E inh: 3.2µM*; BLM helicase inh: -6%; RECQ1 inh conf: 5%[114 µM]; ADP FP counter: 2%[91.9 µM]

What do the screens show for `CCCCNC(=O)c1onc(CSc2cccc3ccccc23)c1C(=O)O`?
L3MBTL1 block: 12%; APE1 inh: 1%; RECQ1 inh-1: 6%; KDM4E inh: 4%; BLM helicase inh: -3%; RECQ1 inh conf: inconclusive; ADP FP counter: -4%

How did O=C(O)c1ccccc1N(Cc1ccccc1)C(=O)COc1ccccc1 do in these assays?
L3MBTL1 block: -6%; APE1 inh: -4%; RECQ1 inh-1: -5%; KDM4E inh: 1%; BLM helicase inh: 1%

Results for COc1cccc2c1C(=O)c1c(O)c3c(c(O)c1C2=O)C[C@](O)(C(=O)CO)C[C@H]3O[C@@H]1C[C@H](N)[C@H](O)[C@H](C)O1 ?
APE1 inh: 11µM*; RECQ1 inh-1: 8.9µM*; KDM4E inh: -9%[25.5 µM]; BLM helicase inh: inconclusive; RECQ1 inh conf: 63µM*; ADP FP counter: 1.1µM*

Results for COC(=O)c1ccc(-c2csc(NC(=O)c3ccc(S(=O)(=O)N4CCc5ccccc5C4)cc3)n2)cc1 ?
L3MBTL1 block: -7%; APE1 inh: -1%; RECQ1 inh-1: 2%; KDM4E inh: -1%; BLM helicase inh: -2%; RECQ1 inh conf: 8%; ADP FP counter: 16%

How did CCC(C(=O)Nc1c(C)cc(C)cc1C)n1c(=O)c(-c2ccccc2NC(C)=O)nc2ccccc21 (centres undefined) do in these assays?
BLM helicase inh: 0%
